Results taken from PubChem BioAssay AID1946 (Johns Hopkins Ion Channel Center, 2009).
Out of some 2,400 compounds screened, about 180 (7.5%) were called active. The full list was thinned out, with actives kept by preference. Values without a mark were called inactive.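 Rule for the calls: active = readout below zero, meaning a drop past 3 SD under the dofetilide-free negative control mean; inactive = the rest.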

Target: Potassium voltage-gated channel subfamily KQT member 2 (Rattus norvegicus) (UniProt O88943)
Assay: KCNQ2 blockade in CHO cells – cell-based, FluxOR thallium flux, counter-screen for hERG block protector project, confirmation (AID 1946)
Conditions: FluxOR thallium flux fluorescence, at 10 µM, stronger effect = lower value, zero marks the 3-SD hit cutoff

Sequence of Potassium voltage-gated channel subfamily KQT member 2 (Rattus norvegicus) (O88943 whole entry, looked up): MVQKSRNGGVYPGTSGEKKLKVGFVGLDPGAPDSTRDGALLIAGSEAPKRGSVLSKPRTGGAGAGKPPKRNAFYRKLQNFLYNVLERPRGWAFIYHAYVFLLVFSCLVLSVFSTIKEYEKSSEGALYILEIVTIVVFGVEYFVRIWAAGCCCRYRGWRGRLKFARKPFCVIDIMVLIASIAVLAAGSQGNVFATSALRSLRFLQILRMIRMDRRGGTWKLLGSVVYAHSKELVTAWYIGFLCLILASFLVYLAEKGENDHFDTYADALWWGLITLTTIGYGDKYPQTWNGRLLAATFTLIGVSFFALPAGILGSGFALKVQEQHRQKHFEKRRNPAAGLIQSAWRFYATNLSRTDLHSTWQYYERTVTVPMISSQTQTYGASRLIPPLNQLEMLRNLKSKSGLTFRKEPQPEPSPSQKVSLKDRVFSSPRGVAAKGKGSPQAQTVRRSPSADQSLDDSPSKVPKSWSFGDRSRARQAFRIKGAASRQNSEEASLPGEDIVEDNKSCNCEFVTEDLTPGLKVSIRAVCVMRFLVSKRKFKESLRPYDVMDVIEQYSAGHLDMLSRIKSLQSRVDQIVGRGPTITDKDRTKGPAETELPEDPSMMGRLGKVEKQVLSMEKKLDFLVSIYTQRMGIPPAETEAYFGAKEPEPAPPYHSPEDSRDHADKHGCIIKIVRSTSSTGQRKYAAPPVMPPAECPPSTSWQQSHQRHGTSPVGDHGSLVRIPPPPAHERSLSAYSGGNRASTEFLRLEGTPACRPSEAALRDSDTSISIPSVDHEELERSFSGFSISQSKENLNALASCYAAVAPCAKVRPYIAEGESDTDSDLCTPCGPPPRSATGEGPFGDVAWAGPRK

With `CC(C)(C)OC(=O)NCCCC(CCCNC(=O)OC(C)(C)C)C(=O)O` the activity change vs negative control was -1.1% (active).
`Cc1ccc(/C=C(\NC(=O)c2ccccc2)C(=O)N2CCCCC2)cc1` was tested, and the activity change vs negative control was -1.3% (active).
With `COC(=O)c1ccc(NC(=O)COC(=O)C2CC(=O)N(Cc3ccccc3)C2)cc1` (stereo not given) the activity change vs negative control was -5.2% (active).
For `Cc1ccccc1C(=O)c1cn[nH]c1-c1ccccc1O`, the activity change vs negative control was -4.7% (active).
In the case of `Cc1cccc(OCC(=O)NC2CCCc3ccccc32)c1C` (stereo not given), the activity change vs negative control is reported as -10.6% (active).
For `Cn1nnnc1SCC(=O)NC1CCCc2ccccc21` (stereo not given), the activity change vs negative control was -7.8% (active).
`Cc1ccc(/C=N/N2C(=O)c3ccccc3NC2c2ccc(C)cc2)cc1` (stereo not given) was tested, and the activity change vs negative control was -1.1% (active).
`CC(=O)C1=C(O)C(=O)N(c2cccnc2)C1c1ccc(Cl)cc1` (stereo not given) was tested, and the activity change vs negative control was -2.8% (active).
With `Nc1nc(O)c(N=Nc2ccc(S(N)(=O)=O)cc2)c(=O)[nH]1` the activity change vs negative control was -2% (active).
With `C=Cc1ccc(Cn2c(=O)n(CCCOC)c(=O)c3sccc32)cc1` the activity change vs negative control was -5.9% (active).
In the case of `Cc1cccc2nc(-c3cccnc3)c(NCCC(C)C)n12`, the activity change vs negative control is reported as -23.5% (active).
With `C/C(=C/CCC(C)[C@H]1CC[C@@]2(C)C3=C(CC[C@]12C)[C@@]1(C)CCC(=O)C(C)(C)[C@@H]1CC3)C(=O)O` (stereo not given in full) the activity change vs negative control was -13.3% (active).
In the case of `Cc1ccnc(SCCn2c(N3CC(C)OC(C)C3)nc3c2c(=O)n(C)c(=O)n3C)n1` (stereo not given), the activity change vs negative control is reported as -2% (active).
`Cc1cc(C(=O)NP(=O)(N2CCOCC2)N2CCOCC2)c(C)n1-c1ccc(Br)cc1` was tested, and the activity change vs negative control was -0.1% (active).
With `COc1ccc(-c2cc(=O)oc3cc(OCC(C)=O)ccc23)cc1` the activity change vs negative control was -6.4% (active).
With `c1ccc(Cn2ncc3c(N4CCN(C(c5ccccc5)c5ccccc5)CC4)ncnc32)cc1` the activity change vs negative control was -7.5% (active).
In the case of `O=C(NN1C(=O)C2C(c3ccccc3)C=CC(c3ccccc3)C2C1=O)c1ccncc1` (stereo not given), the activity change vs negative control is reported as -13% (active).
For `Cc1ccc(-c2onc3ccc(Cl)cc23)cc1`, the activity change vs negative control was -2% (active).
With `O=C(Cn1c(=O)c2cccn2c2ccccc21)NCCc1ccc(Cl)cc1` the activity change vs negative control was -3.5% (active).
For `COc1ccccc1C(=O)COC(=O)c1ccc(-n2cnnn2)cc1`, the activity change vs negative control was -0.2% (active).

First: Cc1c(C)c2ccc(OCC(=O)N[C@@H](Cc3ccccc3)C(=O)O)cc2oc1=O
Second: Cc1cc(=O)oc2cc(OCC(=O)OCC(=O)NC(C)C)ccc12
The activity change vs negative control of the first is lower: 11.8% for the first, 12.7% for the second.

First: O=C(NC(=S)Nc1ccccc1Cl)c1ccco1
Second: O=C(NC(=S)NC1CCCc2ccccc21)c1ccco1 (stereo not given)
The activity change vs negative control of the first is higher: 32.3% for the first, 28.4% for the second.

First: O=C(CCC1CCCC1)NNC(=O)c1cccc(Cl)c1
Second: CC1CCN(C(=S)NC(=O)c2cccc([N+](=O)[O-])c2)CC1
The activity change vs negative control of the first is higher: 39.5% for the first, 37.1% for the second.

First: Cn1c(=S)[nH]c2scc(-c3cccs3)c2c1=O
Second: Cn1c(=O)c2sccc2n(Cc2cccc(Br)c2)c1=O
The activity change vs negative control of the first is higher: 93.4% for the first, 10.6% for the second.

Going from `CCc1ccc(C(C)NC(=O)C2CCCC2)cc1` (stereo not given) to `Cc1ccc(C(C)NC(=O)C2CCCC2)cc1C` (stereo not given), the activity change vs negative control rises from 42.6% to 66.7%.

First: CCCCCn1c(=S)[nH]c2ncccc2c1=O
Second: COCCCn1c(=S)[nH]c2c(sc3ccccc32)c1=O
The activity change vs negative control of the first is higher: 48.4% for the first, 12.3% for the second.

Going from `O=C(NC(=S)N1CCN(c2ccccc2)CC1)c1ccccc1` to `O=C(NC(=S)N1CCCc2ccccc21)c1ccc(Br)cc1`, the activity change vs negative control rises from 33.2% to 49.6%.

Compared with `CC(C)(C)c1ccc(C(=O)NC(=S)N2CCCCCC2)cc1`, `CCOC(=O)NC(=S)Nc1ccc(C(C)(C)C)cc1` is lower in activity change vs negative control: 40.6% for the first, 30.4% for the second.

Going from `CCCCOc1ccc(-c2c(C#N)c(N)[nH]c(=S)c2C#N)cc1` to `CCOc1ccc(/C=C2/SC(=O)NC2=S)cc1`, the activity change vs negative control rises from 21.3% to 111%.

Going from `O=c1oc2ccccc2c(Cl)c1CN1CCCCC1` to `COc1ccccc1C(=O)Nc1ccc(C(=O)N2CCCC2)cc1`, the activity change vs negative control falls from 32.3% to 14.7%.

Compared with `C=CCn1c(=S)[nH]c2ccc(Br)cc2c1=O`, `C=CCn1c(=S)[nH]c2sc3c(c2c1=O)CCC3` is higher in activity change vs negative control: 40.2% for the first, 64.2% for the second.

Compared with `COc1ccc(N2CC(C(=O)OCC(=O)Nc3ccccc3C)CC2=O)cc1` (stereo not given), `O=C(COC(=O)C1CCC(=O)N1)Nc1ccc(Oc2ccccc2)cc1` (stereo not given) is higher in activity change vs negative control: 9% for the first, 10.5% for the second.

Going from `COC(=O)c1c(NS(=O)(=O)Cc2ccccc2)sc2c1CCCC2` to `CC(C)OC(=O)c1c(NS(=O)(=O)c2ccccc2)sc2c1CCCC2`, the activity change vs negative control falls from 56.6% to 31%.

Going from `Cc1ccc(C(=O)c2ccccc2C(=O)O)c(O)c1` to `Cc1ccc(/C=C/C(=O)C2C(=O)c3ccccc3C2=O)cc1`, the activity change vs negative control rises from 6.4% to 69.5%.

Compared with `Cc1ccccc1C(=O)Nc1nc(=S)ss1`, `Cc1c(-c2ccccc2)sc2nc[nH]c(=S)c12` is lower in activity change vs negative control: 82.2% for the first, 75% for the second.

Going from `COc1ccc(C(=O)CC(=O)C(=O)Nc2ccccc2C(F)(F)F)cc1` to `Cc1cccc(NC(=O)C(=O)NNC(=O)c2ccc(C(C)(C)C)cc2)c1`, the activity change vs negative control rises from 36.8% to 134%.

Going from `CCOC(=O)N1CCC(N2C(=O)c3ccccc3C2Nc2cccnc2)CC1` (stereo not given) to `O=C1c2ccccc2C(=O)N1c1cccnc1`, the activity change vs negative control falls from 27.6% to 6.9%.

Going from `CCOc1ccc(C(C)NC(=S)NC2CCCCC2)cc1` (stereo not given) to `CC(NC(=O)NC1CCCCC1)c1ccccc1` (stereo not given), the activity change vs negative control rises from 40.9% to 57.6%.

Compared with `Fc1cccc2sc(Nc3nc4c(F)cccc4s3)nc12`, `O=c1c2cc(Cl)ccc2nc(-c2ccc(Cl)c(Cl)c2)n1O` is higher in activity change vs negative control: 30.2% for the first, 150% for the second.

Compared with `Cc1ccc(-c2csc3nc[nH]c(=S)c23)cc1`, `Cc1ccc(-c2nc3ccc(Cl)cc3c(=O)n2O)cc1` is higher in activity change vs negative control: 62.4% for the first, 118% for the second.

First: CCn1nnnc1SCC(=O)N1c2ccccc2Sc2ccccc21
Second: S=c1nc(SCc2ccccc2)[nH]c2ccccc12
The activity change vs negative control of the first is lower: 5.3% for the first, 95.4% for the second.

Going from `CCOc1ccc(NC(=O)CS(=O)CC(=O)NC2CCCc3ccccc32)cc1` (stereo not given) to `CCCCC(=O)Nc1ccc(NCc2ccc(C)s2)cc1`, the activity change vs negative control rises from 8.3% to 66.2%.

First: Cn1nnnc1SCC(=O)Nc1ccccn1
Second: CCOC(=O)c1nnn(CC(=O)Nc2ccccc2OC)c1C(=O)OCC
The activity change vs negative control of the first is higher: 8.7% for the first, 7.9% for the second.

First: CCN(Cc1ccccc1)C(=S)NC(=O)c1ccccc1Br
Second: CN(Cc1ccccc1)C(=S)NC(=O)c1cccs1
The activity change vs negative control of the first is higher: 96.1% for the first, 31.2% for the second.

Going from `Cc1cc([N+](=O)[O-])ccc1-c1ccc(C2Nc3ccccc3C(=O)N2O)o1` (stereo not given) to `O=C1c2ccccc2NC(c2ccc(Br)s2)N1O` (stereo not given), the activity change vs negative control rises from 24.1% to 92.4%.

Going from `CC(C)CNC(=S)NC(=O)c1ccc(Cl)cc1` to `O=C(NC(=S)NCCc1ccc(Cl)cc1)c1ccco1`, the activity change vs negative control rises from 10.6% to 23.7%.

Going from `CCc1c(C)sc(NC(=O)CN2CCN(C(=O)c3ccco3)CC2)c1C(=O)OC` to `Cc1cccc(N2CCN(C(=O)Cc3c(C(=O)O)[nH]c4ccc(Cl)cc34)CC2)c1C`, the activity change vs negative control falls from 44.4% to 38.6%.

Compared with `Cc1ccc(-c2nc3c(Cl)cc(Cl)cc3c(=O)n2O)cc1`, `COc1ccc(-c2c(C)c3ccc(OCC(C)=O)cc3oc2=O)cc1` is lower in activity change vs negative control: 164% for the first, 4.2% for the second.

Compared with `CC1=NN(c2ccccc2)C(=O)C1C(=O)c1ccc(Cl)cc1` (stereo not given), `O=C(CNC(=O)c1ccccc1)NCc1ccc(Cl)cc1` is lower in activity change vs negative control: 28.9% for the first, 10.8% for the second.

Going from `Cc1ccc2[nH]c(=O)c(C(c3nnnn3C3CCCC3)N3CCCc4ccccc43)cc2c1` (stereo not given) to `Oc1ccc(N2CCN(C(c3cccnc3)c3nnnn3Cc3ccccc3)CC2)cc1` (stereo not given), the activity change vs negative control falls from 27.9% to 19.3%.

First: COc1ccc(-c2csc(NC(=S)NC(=O)c3ccco3)n2)cc1
Second: O=C(NC(=S)Nc1nc(-c2ccc([N+](=O)[O-])cc2)cs1)c1ccco1
The activity change vs negative control of the first is lower: 21.1% for the first, 42% for the second.

Compared with `CC(C)Cn1c(=S)[nH]c2cc(Cl)ccc21`, `Oc1ccc(Cl)cc1C1=NNC(c2cccs2)C1` (stereo not given) is higher in activity change vs negative control: 21% for the first, 36.9% for the second.

Compared with `COc1ccc(-c2nc(=S)c3ccc4ccccc4c3[nH]2)cc1`, `COc1ccccc1NC(=S)NC(=O)c1ccc(-c2ccc(Cl)cc2)o1` is lower in activity change vs negative control: 74.5% for the first, 16.7% for the second.

Compared with `C/C(=C/CCC(C)C1CCC2(C)C3CCC4C(C)(C)C(=O)CCC4(C)C3=CCC12C)C(=O)O` (stereo not given), `CC[C@@H](C(=O)[C@@H](C)[C@@H](O)[C@H](C)CCc1ccc(C)c(O)c1C(=O)O)[C@H]1O[C@](CC)([C@H]2CC[C@](O)(CC)[C@H](C)O2)C[C@@H]1C` is higher in activity change vs negative control: 4.1% for the first, 169% for the second.

Going from `COc1cccc(C=NCCCN=Cc2cccc(OC)c2O)c1O` to `O=c1c(-c2cccc3ccccc23)[n+]([O-])c2ccccc2n1O`, the activity change vs negative control falls from 37.4% to 27.4%.

Going from `C=CCn1c(N2CCCCCC2)nc2c1c(=O)n(C)c(=O)n2C` to `C=CCn1c(=S)[nH]c2sc3c(c2c1=O)CCCC3`, the activity change vs negative control rises from 15.6% to 60.7%.

Compared with `Cc1cc(F)c(F)c(C(=O)N2CCOCC2)c1`, `Cc1ccc(-n2c(C)cc(C(=O)CN3CCOCC3)c2C)cc1` is higher in activity change vs negative control: 7.3% for the first, 10.9% for the second.

First: CC(C)c1ccc(NC(=O)C2CC3CCC2C3)cc1 (stereo not given)
Second: CCOC(=O)C1=NN(C(=O)c2cccc(Br)c2)C(O)(C(C)(C)C)C1 (stereo not given)
The activity change vs negative control of the first is lower: 45.1% for the first, 111% for the second.

First: O=C(NN1C(=O)C2C(c3ccccc3)C=CC(c3ccccc3)C2C1=O)c1cccc(Br)c1 (stereo not given)
Second: O=c1cc(-c2c(F)c(F)c(F)c(F)c2F)oc2ccccc12
The activity change vs negative control of the first is lower: 10.8% for the first, 41.6% for the second.

First: O=C(Nn1cnnc1)c1ccncc1
Second: Cc1nc(NCCc2ccc(S(N)(=O)=O)cc2)c2c(C)c(C)sc2n1
The activity change vs negative control of the first is lower: 12.7% for the first, 15.2% for the second.
